# MCF10A rereplic – induces DNA re-replication in MCF 10a normal breast cells | MCF 10A DNA re-replication, Hoechst nuclear intensity, 48 h | Potency, µM (series often up to 46.1 µM), for the others: at the top dose activity, positive = re-replication, hits mostly activators | 350,000 tested, 2.9% active; further: % of control where 0% means no effect; nearly all actives have a fitted effect of over 50% in size
# KB-V1 cytotox – KB-V1 MDR subline cytotoxicity. KB-V1 MDR cells viability, CellTiter-Glo, 72 h. Potency, µM (highest dose often 46.1 µM), most hits filed as cytotoxic. 400,000 tested, 3.4% active; further: on the % scale 0 is the no-effect control and ±100 the full control effect; nearly all actives have a fitted effect of over 60% in size
#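 Compound-treated KB-V1 multidrug-resistant cells, 72 h, 37 degrees C; viability by CellTiter-Glo. Fitted qHTS curves give the values.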
# KB-3-1 tox – kills parental KB-3-1 adenocarcinoma cells | KB-3-1 viability, CellTiter-Glo ATP luminescence, 72 h | Potency, µM (titrated, usually from 46.1 µM), usual class: cytotoxic | 400,000 tested, 1.4% active | AID 1347075; further: on the % scale 0 is the no-effect control and ±100 the full control effect; nearly all actives have a fitted effect of over 60% in size
#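 KB-3-1 parental drug-naive adenocarcinoma cells in DMEM/10% FBS, incubated 72 h at 37 C with pin-transferred compounds across a concentration series. Viability by CellTiter-Glo luminescence; concentration-response curves fitted after normalization.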
# PTAP TSG101 blk – blocks PTAP/TSG101 interaction to inhibit HIV-1 budding; Fluorescence polarization, FITC-PTAP peptide / Tsg101 binding; 340,000 tested, under 10 active; Q99816; Potency, µM (series often up to 115 µM), inactives show top-dose activity change, negative = inhibition, hits mostly inhibitors; active means well fitted inhibition curve with a large enough effect in the main read-out, with a control signal flat, not every such curve was filed as active; inconclusive means small, poorly fitted or top-dose-only effect, or effect the other way, or a change in a side signal; inactive means no such curve, though single readings can be large or run the other way; further: % of control where 0% means no effect
# Target sequence (Q99816 whole entry, looked up): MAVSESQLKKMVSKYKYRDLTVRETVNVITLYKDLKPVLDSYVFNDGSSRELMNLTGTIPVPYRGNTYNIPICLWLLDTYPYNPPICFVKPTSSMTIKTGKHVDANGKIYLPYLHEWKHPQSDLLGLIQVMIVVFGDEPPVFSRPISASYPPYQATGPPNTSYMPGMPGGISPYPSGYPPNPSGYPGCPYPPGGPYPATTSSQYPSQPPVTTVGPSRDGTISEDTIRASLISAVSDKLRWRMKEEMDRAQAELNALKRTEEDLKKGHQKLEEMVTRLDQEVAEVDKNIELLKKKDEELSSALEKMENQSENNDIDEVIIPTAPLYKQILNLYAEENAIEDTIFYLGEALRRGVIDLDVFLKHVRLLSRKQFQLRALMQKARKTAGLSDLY
#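 Tsg101 binding domain (10 uM final) was mixed with compound and a FITC-labeled PTAP peptide (50 nM final) in HEPES pH 7.5 buffer with NaCl, Tween 20, EDTA and TCEP; fluorescence polarization was read after 20 min at r.t.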
# SW480 rereplic – inducers of DNA re-replication in SW480 colon cancer cells; Potency, µM (top dose mostly 46.1 µM), for the others: at the top dose re-replication activation, most hits filed as activators; AID 624297; SW480 DNA re-replication, Hoechst DNA content imaging, 48 h; 340,000 tested, 1.8% active; further: % of control where 0% means no effect; nearly all actives have a fitted effect of over 55% in size
#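 Per well, 250 cells were exposed to pinned compound for 48 hr. Nuclear DNA was visualised with Hoechst (40 min, 37 C) and total object intensity recorded by fluorescence scanning.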
# PINK1 expr mod – changes PINK1 expression. PINK1 immunofluorescence, high-content cytometry, 24 h. Potency, µM (top dose mostly 76.6 µM), for inactives: at the highest dose activation (PINK1 increase), most hits filed as activators. 410,000 tested, 0.2% active. AID 624263; active means well fitted activation curve with a large enough effect; inconclusive means small, poorly fitted or top-dose-only effect; cell line not stated here; further: % of control where 0% means no effect; nearly all actives have a fitted effect of over 65% in size
#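 PINK1 protein level read as immunofluorescence by microplate cytometer in a fixed, stained stable cell line after 24 h exposure to five compound concentrations, with CCCP as control.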
# * marks the source's active call; other numbers are inactive results; i = inactive; ? = inconclusive; · = no result shown; [ ] = another dose, or the depositor's remark. The list is not random: actives were taken first. Their share in the collection is about 6.8%. Unless noted, the call rests on the fitted dose curve; in most records, active means well fitted curve in the direction sought with a large enough effect; inconclusive means small, poorly fitted or top-dose-only effect, or another doubt; inactive means no such curve, though single readings can be large; an effect the other way counts as inactive or inconclusive. Potency means the concentration at half of the fitted maximal effect.
SMILES,MCF10A rereplic,KB-V1 cytotox,KB-3-1 tox,PTAP TSG101 blk,SW480 rereplic,PINK1 expr mod
CCOC(=O)C1CCCN(c2ncnc3c2cnn3-c2ccc(OC)cc2)C1 (centres undefined),8%,?,i,1%,-8%,4%
O=C(CCS(=O)(=O)Cc1ccccc1)Nc1nncs1,?,i,i,-5%,21µM*,3%
CS(=O)c1ccccc1-c1nc(-c2ccc([N+](=O)[O-])cc2)no1 (centres undefined),3%,8.2µM*,?,2%,-6%,-1%
COc1ccc(CN2CCc3c(c(=O)n4ncc(C(=O)N5CCN(c6ccc(F)cc6)CC5)c4n3C)C2)cc1,·,i,?,·,·,0%
Cc1cc(NC(=O)c2cccs2)cc(-c2nc3cc(Cl)ccc3o2)c1O,·,?,i,·,·,0%
Cc1ccc(S(=O)(=O)Nc2ccc(NC(=O)Nc3ccc(F)cc3F)cc2)cc1,?,23µM*,?,-14%,-70%,?
CCOCCCNC(=O)/C(C#N)=C/c1cc(Br)c(O)c(Br)c1,12µM*,3.7µM*,6.5µM*,0%,8.2µM*,2%
O=c1c2cnn(-c3ccccc3)c2nc(-c2cccs2)n1-c1cccc(Cl)c1,?,10µM*,?,1%,6%,5%
CCCCc1c(Cc2ccccc2)ncn1CCc1ccccc1OC,·,18µM*,21µM*,·,·,?
CCC1CN(CCNC(=O)c2ccnc(Cl)c2)Cc2cc(OC)ccc2O1 (centres undefined),·,·,·,·,·,1%
COCCC1CCCCN1Cc1nc(N2CCCC2)c2cc(OC)c(OC)cc2n1 (centres undefined),·,·,·,·,·,2%
COc1cc2c(=O)c(S(=O)(=O)c3ccc(F)cc3)cn(Cc3ccccc3C)c2cc1OC,·,i,i,·,·,4%
O=C1CC(c2ccc(F)cc2)CC2=C1C=Nc1ccccc1N2 (centres undefined),?,?,?,-1%,2%,6%
Cc1ccc(/C=C/c2nc3ccccc3[nH]2)cc1,·,·,·,·,·,3%
Cc1ccc(-c2n[nH]c3c2C(c2cccs2)N(c2ccc(Cl)cc2)C3=O)cc1 (centres undefined),·,i,?,·,·,8%
O=C(CCSc1nc(-c2ccc3c(c2)OCO3)cc(C(F)(F)F)n1)NCc1ccccc1,?,i,i,-5%,4%,2%
CC(=O)Nc1ccc(Nc2nc(Nc3ccc(Cl)cc3)nc(N3CCOCC3)n2)cc1,·,i,i,·,·,9%
C=CCn1c(SCCOc2ccccc2)nnc1C(C)NC(=O)c1ccccc1 (centres undefined),0%,?,i,1%,-7%,·
CC(C)Oc1ccc(C(=O)Nc2nnc3n2CCS3)cc1,·,i,i,·,·,-3%
CCOC(=O)c1csc(NC(=O)COc2ccc(Cl)cc2Cl)n1,15%,23µM*,i,-2%,-9%,0%
Cc1nc2n(c(=O)c1CCN1CCC(c3noc4cc(F)ccc34)CC1)CCC[C@H]2O,·,i,i,·,·,·
O=C(CCN1CCOCC1)c1ccc2c(c1)OCCO2,6.5µM*,i,?,-9%,?,-1%
O=C(O)/C=C/C(=O)c1c(-c2ccccc2)[nH]c2ccccc12,21µM*,i,i,-6%,?,1%
CCOc1ccc(N2CC(C(=O)Nc3ccc4c(c3)OCCO4)CC2=O)cc1 (centres undefined),0%,i,5.2µM*,2%,-2%,1%
CCOC(=O)CSC1=C(C#N)C(c2ccccc2OC)CC(=O)N1 (centres undefined),5.2µM*,?,?,0%,18µM*,8%
SMILES,MCF10A rereplic,KB-V1 cytotox,KB-3-1 tox,PTAP TSG101 blk,SW480 rereplic,PINK1 expr mod
O=C(c1csnn1)N1CCC2(CCN(Cc3cc(C(F)(F)F)cc(C(F)(F)F)c3)CC2)CC1,·,·,·,·,·,1%
CCCCn1c(SCC(=O)Nc2ccc3c(c2)OCO3)nc2c1c(=O)n(C)c(=O)n2C,-7%,5.8µM*,21µM*,-6%,0%,1%[38.3 µM]
Cc1cccn2c(=O)c3cc(C#N)c(=NC(=O)c4ccncc4)n(CCCOC(C)C)c3nc12,4.6µM*,i,i,-11%,?,0%
Cc1cccc(-n2nc(C(=O)Nc3ccccc3)n3c(=O)cc(-c4ccccc4)nc23)c1,1%,i,i,2%,5%,3%
Cc1ccc(/C(N)=N/OC(=O)N2c3ccccc3Sc3ccccc32)cc1,14µM*,?,i,-3%,11%,1%
O=C(COc1ccccc1Cl)N1CCN(c2ccc([N+](=O)[O-])c(N3CCCCC3)c2)CC1,-3%,21µM*,i,-11%,-7%,0%[38.3 µM]
Cn1c(NCCc2ccccc2)cc(=O)n(C)c1=O,4%,?,i,-1%,-7%,-1%
CC1CCc2[nH]c3ccc(C(=O)N(C)CC(=O)Nc4ccccc4Cl)cc3c2C1 (centres undefined),12%,?,i,-2%,-2%,0%
Cc1oc2ccc(O)c(CN3CCCC(C)C3)c2c1C(=O)Nc1ccccc1 (centres undefined),·,i,?,·,·,1%
COc1ccc(C(=O)N(Cc2sccc2C)C2CCS(=O)(=O)C2)cc1Cl (centres undefined),·,·,·,·,·,-1%
Cc1nnc2n(-c3ccccc3)c(=O)c3c4c(sc3n12)COC(C(C)C)C4 (centres undefined),-5%,i,i,-3%,-4%,1%
COc1ccc(-c2nc(CSCC(=O)NCCc3ccc(C)cc3)c(C)o2)cc1OC,·,i,i,·,·,0%
COc1ccc(C(=O)Nc2ccc(C)cn2)c(OC)c1,14%,16µM*,?,0%,-2%,-2%
Cc1ccc(Nc2nc(-c3sc(C)nc3C)cs2)cc1,?,1.8µM*,2.3µM*,-1%,2.1µM*,15%
COc1ccc(CNc2nc3ccccc3n2Cc2ccc(C)cc2)cc1OC,?,3.3µM*,i,-5%,16%,1%
COc1ccccc1Cn1c(=O)c2ccccc2n2c(SCc3csc(C)n3)nnc12,25%,?,i,-5%,10%,·
CC(=O)NN1C(=O)c2ccccc2NC1c1ccc([N+](=O)[O-])o1 (centres undefined),15%,i,?,-6%,23µM*,0%
COCCCN1C(=O)C(CC(=O)NCc2cccc3ccccc23)CC(C(=O)N2CCCCCC2)=C1C (centres undefined),·,10µM*,·,·,·,·
